The text below walks through data of PubChem BioAssay (Tox21).

Results filed as inconclusive are left out. Active and inactive are the calls of the source. Calls follow the shape of the dose curve; as a rule, active = well fitted cell-killing curve with a large enough effect in the repeat runs; inconclusive = weak or mixed curves, or effect the other way; inactive = no such curve, though single readings can be large or run the other way.

A short description of this test: qHTS assay to identify small molecule antagonists of the vitamin D receptor (VDR) signaling pathway - cell viability counter screen (AID 743225). Also: nearly all actives have a fitted effect of over 50% in size. The following applies: VDR-bla HEK293T viability, CellTiter-Glo luminescence, 16 h; series mostly up to 61 µM. The source says:
U.S. Tox21 Program National Center for Advancing Translational Sciences [NCATS] NIH Chemical Genomics Center [NCGC] U.S. Environmental Protection Agency [EPA] National Institutes of Environmental Health Sciences [NIEHS] National Toxicology Program [NTP] U.S. Food and Drug Administration [FDA] Tox21 Assay Overview: The vitamin D receptor (VDR), a member of nuclear hormone receptor superfamily, plays a critical role in calcium homeostasis and bone metabolism. It is also involved in cell differentiation and growth, and thrombogenicity. To identify the compounds that inhibit VDR signaling, the VDR-UAS-bla HEK 293T cell line (Invitrogen, Carlsbad, CA, USA) containing a beta-lactamase reporter gene under the control of an upstream activator sequence (UAS) was used to screen the Tox21 10K compound library. The cytotoxicity of the Tox21 compound library against the VDR-bla cell line was tested in parallel by measuring the cell viability using CellTiter-Glo assay (Promega, Madison, WI) in the same wells.
Tox21 Assay Protocol Summary: VDR-bla cells were dispensed at 2,000 cells/5 uL of assay medium per well into black wall/clear-bottom 1536-well plates using a Multidrop Combi (Thermo Fisher Scientific, Waltham, MA) dispenser. After the assay plates were incubated at a 37C and 5% CO2 for 4 h, 23 nL of compounds dissolved in DMSO, positive controls or DMSO only was transferred to the assay plate by a Pintool station (Kalypsys, San Diego, CA), followed by addition of 1 uL of 1-alpha, 25-Dihydroxy Vitamin D3 (3 nM, final concentration in the wells) using a Bioraptr Flying Reagent Dispenser (FRD) workstation (Beckman Coulter, Indianapolis, IN). The plates were incubated at 37C and 5% CO2 for 16 h, and then 1 uL of LiveBLAzerTM B/G FRET substrate was added using a Bioraptr FRD. The plates were incubated at room temperature for 2 h and fluorescence intensity was measured by an Envision plate reader (PerkinElmer, Shelton, CT). For cell viability readout that measures cytotoxicity, 3 ul/well of CellTiter-Glo reagent was added into the assay plates using a Bioraptr FRD. After 30 min incubation at room temperature, the luminescence intensity in the plates was measured using a ViewLux plate reader (PerkinElmer).
As for `O=C/C=C/c1ccccc1`, the call was inactive.

In the case of `Oc1ccc(Cl)cc1`, the molecule was called inactive.

As to `O=C(O)C1C(C(=O)O)C2(Cl)C(Cl)=C(Cl)C1(Cl)C2(Cl)Cl` (stereo not given), the molecule was classed as inactive.

`CNc1cnn(-c2cccc(C(F)(F)F)c2)c(=O)c1Cl`: the molecule was called inactive.

For `Cc1ccc(O)c(C)c1`, the molecule was called inactive.

For the molecule `O=[N+]([O-])c1ccc(Cl)c(Cl)c1`, the call was inactive.

Take `O=C(O)c1cc(Oc2ccc(C(F)(F)F)cc2Cl)ccc1[N+](=O)[O-]`: the molecule was classed as inactive.

For the molecule `Cl/C=C/Cl`, the result was inactive.

As for `CC(C)CCCCCCOC(=O)c1ccccc1C(=O)OCCCCCCC(C)C`, the call was inactive.

On to `CNC(=O)Oc1cccc2ccccc12`, for which the molecule was called inactive.

On to `COS(=O)(=O)OC`, for which the outcome was inactive.

As to `COC(C)(C)CCCC(C)C/C=C/C(C)=C/C(=O)OC(C)C` (stereo not given), the molecule was classed as inactive.

In the case of `CN(C)C(=O)C(c1ccccc1)c1ccccc1`, the call was inactive.

As for `[N-]=[N+]=CC(=O)OC[C@H](N)C(=O)O`, the call was inactive.

Take `CNC(=O)O/N=C/C(C)(C)SC`: the molecule was classed as inactive.

Regarding `N#Cc1cccc(C#N)c1`, the molecule was called inactive.

For the molecule `ClCCOCCCl`, the molecule was called inactive.

As for `CCCCCCCCCCCCCCCCCC(=O)O`, the call was inactive.

Consider `CCOc1ccc(N)cc1`, for which the molecule was called inactive.

On to `CC[N+](=O)[O-]`, for which the molecule was called inactive.

As to `CCOC(=O)CC(SP(=O)(OC)OC)C(=O)OCC` (stereo not given), the call was inactive.

With `O=[N+]([O-])c1ccc(Cl)cc1`, the call was inactive.

Turning to `N#CN=C(N)N`, the result was inactive.

Take `C=CCN=C=S`: the result was inactive.

Turning to `CCCOC(=O)c1ccccc1C(=O)OCCC`, the outcome was inactive.

In the case of `CC12CC1(C)C(=O)N(c1cc(Cl)cc(Cl)c1)C2=O` (stereo not given), the outcome was inactive.

As to `CCOP(=S)(OCC)Oc1cc(C)nc(C(C)C)n1`, the call was inactive.

For `CN(C)C(=O)Nc1cccc(C(F)(F)F)c1`, the molecule was classed as inactive.

Take `CNC(=O)O/N=C/C(C)(C)S(C)=O` (stereo not given): the outcome was inactive.

For `Nc1ncc([N+](=O)[O-])s1`, the call was inactive.

With `Clc1cnc(Oc2ccc(Oc3ncc(Cl)cc3Cl)cc2)c(Cl)c1`, the molecule was classed as inactive.

As to `c1ccc2c(c1)CCCC2`, the call was inactive.

For `Nc1nc(N)nc(NC2CC2)n1`, the molecule was called inactive.

Consider `CCOP(=S)(OCC)Oc1ccc([N+](=O)[O-])cc1`, for which the outcome was inactive.

`Cc1cc(Cl)ccc1OC(C)C(=O)O` (stereo not given): the molecule was classed as inactive.

Take `OCCCCO`: the molecule was classed as inactive.

Consider `O=S(=O)(O)OOS(=O)(=O)O`, for which the result was inactive.

`FC(F)(F)c1ccc(Cl)cc1`: the molecule was called inactive.

`COc1nc(NC(C)C)nc(NC(C)C)n1`: the molecule was called inactive.

Turning to `OCc1ccco1`, the molecule was called inactive.
